Screens as filed in PubChem BioAssay.
Bim-Bfl-1 – inhibitors of Bim-Bfl-1 interaction, human. 0.12% of 190,000 active. Q16548. inhibition, % at 10 µM. AID 1008. Bead-based flow cytometry, Bim-Bfl-1 binding inhibition;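 further: 0% = wells without compound plus tracer and 100% = blocker peptide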
Target sequence (Q16548 whole entry, looked up): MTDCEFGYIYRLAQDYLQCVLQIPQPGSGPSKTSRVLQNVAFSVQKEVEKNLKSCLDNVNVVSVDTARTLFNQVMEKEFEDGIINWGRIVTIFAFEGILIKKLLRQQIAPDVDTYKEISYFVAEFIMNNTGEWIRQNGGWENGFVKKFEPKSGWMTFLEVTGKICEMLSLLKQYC
Bim-Bcl-W – disrupts Bim peptide binding to human Bcl-W; bead-based flow cytometry; inhibition, % at 10 µM; 0.02% of 190,000 active;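 further: 0% = bound tracer without compound and 100% = peptide blocker; higher means less fluorescent Bim peptide bound to Bcl-W beads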
Bcl-XL Bim block – human Bim-Bcl-XL interaction inhibition; 0.04% of 190,000 active; Bim peptide-Bcl-XL binding, bead flow cytometry, fluorescence; inhibition, % at 10 µM
Bcl-B Bim block – human Bim-Bcl-B interaction inhibition. bead-based flow cytometry, Bim peptide-Bcl-B binding. inhibition, % at 10 µM. 0.073% of 190,000 active;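 further: 0% = tracer peptide without compound and 100% = reference inhibitor peptide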
Bim-Bcl-2 – human Bim-Bcl-2 interaction inhibition. AID 950. 0.06% of 190,000 active. Bead-based flow cytometry, Bim peptide-Bcl-2 binding. inhibition, % at 10 µM. P10415; in the data active means inhibition above about 40%;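 further: 0% = no compound wells with probe peptide and 100% = reference peptide inhibitor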
Target sequence (P10415 whole entry, looked up): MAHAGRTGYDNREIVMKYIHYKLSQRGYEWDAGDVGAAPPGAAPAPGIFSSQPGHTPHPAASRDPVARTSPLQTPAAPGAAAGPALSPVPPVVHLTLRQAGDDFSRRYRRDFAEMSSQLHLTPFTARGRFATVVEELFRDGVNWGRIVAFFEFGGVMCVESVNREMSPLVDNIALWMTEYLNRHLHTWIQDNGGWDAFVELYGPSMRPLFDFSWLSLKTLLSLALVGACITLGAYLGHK
Active calls of the source: *. A selection: hits, their analogues and other compounds. The true share with any hit is near 0.2%. Unless noted, no stated cut-off is given here; in the data, active means inhibition above about 40%.

O=C(NC1=C(Nc2ccc(Cl)cc2)C(=O)c2ccccc2C1=O)c1ccccc1 was read as Bim-Bfl-1 32, Bim-Bcl-W 1, Bcl-XL Bim block -10, Bcl-B Bim block -6 and Bim-Bcl-2 9.
`COCCSc1nnc(NC(=O)C2CC(=O)N(c3ccccc3)C2)s1` (stereo unspecified) gave Bim-Bfl-1 -7, Bim-Bcl-W -2, Bcl-XL Bim block -2, Bcl-B Bim block -8 and Bim-Bcl-2 -4.
`O=C(CSc1nc(C2CC2)nc2ccccc12)N1c2ccccc2Sc2ccccc21` gave Bim-Bfl-1 1, Bim-Bcl-W 0, Bcl-XL Bim block -6, Bcl-B Bim block -2 and Bim-Bcl-2 2.
For Cc1nc2ccccc2n1C1CCN(CC(=O)NCc2ccc(F)cc2)CC1 the results were Bim-Bfl-1 30, Bim-Bcl-W 1, Bcl-XL Bim block 1, Bcl-B Bim block 64* and Bim-Bcl-2 59*.
Cc1c(C)n(CCc2c[nH]c3ccccc23)ccc1=O was read as Bim-Bfl-1 -2, Bim-Bcl-W -3, Bcl-XL Bim block -1, Bcl-B Bim block -3 and Bim-Bcl-2 -1.
For CCN1C(=O)/C(=C2/C=CC=CN2C)SC1=S the results were Bim-Bfl-1 -13, Bim-Bcl-W 0, Bcl-XL Bim block -18, Bcl-B Bim block -5 and Bim-Bcl-2 -8.
Cc1cccc(N(CC(=O)NCc2ccc(F)cc2)C(=O)c2csnn2)c1C was read as Bim-Bfl-1 -6, Bim-Bcl-W -2, Bcl-XL Bim block -5, Bcl-B Bim block -6 and Bim-Bcl-2 -2.
For O=C(NC1=C(NC2CCS(=O)(=O)C2)C(=O)c2ccccc2C1=O)c1ccccc1 (stereo unspecified) the results were Bim-Bfl-1 56*, Bim-Bcl-W 22, Bcl-XL Bim block 5, Bcl-B Bim block 7 and Bim-Bcl-2 11.
O=c1[nH]c(SCc2nc3ccccc3c(=O)n2-c2ccccc2C(F)(F)F)nc2ccccc12 was read as Bim-Bfl-1 34, Bim-Bcl-W 35, Bcl-XL Bim block 41*, Bcl-B Bim block 16 and Bim-Bcl-2 23.
Screening O=C(c1ccccc1)N(Cc1cccnc1)C1(C(=O)Nc2ccccc2)CCCCC1 returned Bim-Bfl-1 -4, Bim-Bcl-W -9, Bcl-XL Bim block -9, Bcl-B Bim block -13 and Bim-Bcl-2 -3.
Screening O=C1/C(=C/c2cccnc2)SC(=S)N1CC1CCCO1 (stereo unspecified) returned Bim-Bfl-1 -13, Bim-Bcl-W -3, Bcl-XL Bim block -6, Bcl-B Bim block -5 and Bim-Bcl-2 -7.
Screening O=C(Nc1nnc(SCc2ccccn2)s1)C1CC(=O)N(c2ccccc2)C1 (stereo unspecified) returned Bim-Bfl-1 34, Bim-Bcl-W 31, Bcl-XL Bim block 40*, Bcl-B Bim block 35 and Bim-Bcl-2 28.
`FC(F)(F)c1ccc(C2Nc3cccc4cccc(c34)N2)cc1` gave Bim-Bfl-1 7, Bim-Bcl-W -1, Bcl-XL Bim block 0, Bcl-B Bim block 7 and Bim-Bcl-2 0.
Screening COc1ccc(/C=C2\SC(=O)NC2=S)cc1OC returned Bim-Bfl-1 16, Bim-Bcl-W 18, Bcl-XL Bim block 9, Bcl-B Bim block 28 and Bim-Bcl-2 53*.
For O=C(CSc1nc2ccccc2c(=O)[nH]1)Nc1ccc(S(=O)(=O)N2CCCC2)cc1 the results were Bim-Bfl-1 -16, Bim-Bcl-W -3, Bcl-XL Bim block -24, Bcl-B Bim block -10 and Bim-Bcl-2 -10.
Screening C=CSc1sc(Cl)c(N2CCOCC2)c1[N+](=O)[O-] returned Bim-Bfl-1 -3, Bim-Bcl-W -1, Bcl-XL Bim block -3, Bcl-B Bim block -6 and Bim-Bcl-2 -3.
Screening C#CCn1cc(C=C2C(=O)c3ccccc3C2=O)c2ccccc21 returned Bim-Bfl-1 39, Bim-Bcl-W 39, Bcl-XL Bim block 24, Bcl-B Bim block 71* and Bim-Bcl-2 58*.
`Cc1cc(N/C(=N/S(=O)(=O)c2ccc(F)cc2)c2ccccc2)n(-c2ccccc2)n1` gave Bim-Bfl-1 -2, Bim-Bcl-W -2, Bcl-XL Bim block -2, Bcl-B Bim block -2 and Bim-Bcl-2 -1.
Screening CNc1ccc(Br)cc(C(=O)/C=C/c2ccc(OC)cc2)c1=O returned Bim-Bfl-1 18, Bim-Bcl-W 10, Bcl-XL Bim block 0, Bcl-B Bim block -8 and Bim-Bcl-2 8.
NC(=O)CSc1nnc(Cn2cnc3ccccc32)o1 was read as Bim-Bfl-1 65*, Bim-Bcl-W 36, Bcl-XL Bim block 16, Bcl-B Bim block -2 and Bim-Bcl-2 10.
Screening N=C1C(c2nc3ccccc3s2)=C(O)CN1Cc1ccccc1 returned Bim-Bfl-1 68*, Bim-Bcl-W 20, Bcl-XL Bim block 23, Bcl-B Bim block 83* and Bim-Bcl-2 85*.
Nc1c(C(=O)NC2CC2)sc2nc3c(c(-c4ccco4)c12)CC/C3=C/c1ccco1 was read as Bim-Bfl-1 56*, Bim-Bcl-W 34, Bcl-XL Bim block 29, Bcl-B Bim block 34 and Bim-Bcl-2 43*.
`Cc1ccc(-c2nnc(Cc3ccc(Cl)cc3)o2)cc1` gave Bim-Bfl-1 67*, Bim-Bcl-W 35, Bcl-XL Bim block 28, Bcl-B Bim block 87* and Bim-Bcl-2 92*.
CCOc1ccc(/C=C2\SC(=S)NC2=O)cc1OC was read as Bim-Bfl-1 0, Bim-Bcl-W -4, Bcl-XL Bim block -1, Bcl-B Bim block 2 and Bim-Bcl-2 0.
For CN(C)S(=O)(=O)c1cccc(-c2nn(-c3ccccc3)cc2/C=C2\SC(=S)NC2=O)c1 the results were Bim-Bfl-1 41*, Bim-Bcl-W 37, Bcl-XL Bim block 43*, Bcl-B Bim block 55* and Bim-Bcl-2 31.
Screening COCCNC(=S)NC12CC3CC(CC(C3)C1)C2 returned Bim-Bfl-1 -3, Bim-Bcl-W -4, Bcl-XL Bim block -7, Bcl-B Bim block -3 and Bim-Bcl-2 -2.
Screening O=C(C1CCC(Cn2c(=S)[nH]c3ccccc3c2=O)CC1)N1CCN(c2ccccn2)CC1 (stereo unspecified) returned Bim-Bfl-1 13, Bim-Bcl-W 7, Bcl-XL Bim block 7, Bcl-B Bim block 52* and Bim-Bcl-2 37.
For COC(=O)c1ccc(/C=N\NC(=O)c2ccc(C)cc2Cl)cc1 the results were Bim-Bfl-1 -1, Bim-Bcl-W 0, Bcl-XL Bim block 0, Bcl-B Bim block -1 and Bim-Bcl-2 1.
O=C1/C(=C\c2ccc(-c3ccccc3Cl)o2)SC(=S)N1CC1CCCO1 (stereo unspecified) was read as Bim-Bfl-1 17, Bim-Bcl-W 18, Bcl-XL Bim block 28, Bcl-B Bim block -3 and Bim-Bcl-2 45*.
`O=C(O)c1c(-c2ccc(Cl)cc2)cn2ccccc12` gave Bim-Bfl-1 0, Bim-Bcl-W 1, Bcl-XL Bim block -1, Bcl-B Bim block -1 and Bim-Bcl-2 1.
For COc1ccc(COC(=O)NNC(=O)c2ccccc2Cl)cc1 the results were Bim-Bfl-1 66*, Bim-Bcl-W 25, Bcl-XL Bim block 18, Bcl-B Bim block 83* and Bim-Bcl-2 83*.
